Data on 7 compounds can be found in PubChem BioAssay (NCI).

Test systems include NCI-H23 lung; NCI-H226 lung; NCI-H322M lung; HOP-62 NSCLC; NCI-H460 lung; NCI-H522 lung; A549/ATCC NSCLC; 786-0 renal; COLO 205 colon; DU-145 prostate; K-562 leukemia; MALME-3M melanoma; MDA-MB-231 breast; RXF 393 renal; SF-268 CNS; SF-295 CNS; SF-539 CNS; UACC-257 melanoma; M14 melanoma; HCT-15 colon.
Common to all, as to assay: NCI-60 one-dose screen, 48 h (100 = growth as untreated, 0 = no growth, -100 = all killed)
Holding throughout (conditions): 10 µM

Compounds without any hit were thinned out: in the full panel of roughly 83,000, 20% have a hit.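 Cells were grown in 96-well plates and exposed to the test compound at a single concentration for 48 hours; results are reported as percent growth, with values below 10 considered active.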 Values without a mark were called inactive. The source made the active and inactive calls.

Take `COc1ccc(OC)c(/C=C/c2nc(SCc3ccccc3)n(-c3ccc(Cl)cc3)n2)c1`: the growth in the test on NCI-H23 lung was 54.3%; in the test on NCI-H226 lung it was 72.7%; in the test on NCI-H322M lung, 82.9%; in the test with HOP-62 NSCLC, 79.4%; with NCI-H460 lung, 24.4%; with NCI-H522 lung, 66.6%. The growth was 46.5% with A549/ATCC NSCLC; 48.8% with 786-0 renal; 114% with COLO 205 colon; 77.7% with DU-145 prostate; 18.2% with K-562 leukemia; 34.9% in the test on MALME-3M melanoma. Also, the growth is 67.1% in the test on MDA-MB-231 breast; 82.8% in the test with RXF 393 renal; 57.7% in the test with SF-268 CNS; -15.4% (active) in the test on SF-295 CNS; 44.2% with SF-539 CNS; 74% with UACC-257 melanoma. Besides, the growth with M14 melanoma is 14.1%; in the test on HCT-15 colon, 34%.
Turning to `CC/C(=C(/c1ccc(OCCN(C)C)cc1)c1ccc(OC(=O)CCC(=O)c2c(C)[nH]c(/C=C3\N=C(c4ccc[nH]4)C=C3OC)c2C)cc1)c1ccccc1`, the growth in the test with NCI-H23 lung was 52.3%; in the test with NCI-H226 lung it was 23.4%; with NCI-H322M lung it was 75.3%; in the test on HOP-62 NSCLC it was 28%; with NCI-H460 lung, 51%; in the test on NCI-H522 lung, -0.572% (active). The growth in the test on A549/ATCC NSCLC is 11%; with 786-0 renal, 21.4%; with COLO 205 colon, 28.3%; with DU-145 prostate it was 21.4%; in the test on K-562 leukemia it was 0.3% (active); in the test on MALME-3M melanoma, -9.96% (active). The growth with MDA-MB-231 breast is -30% (active); in the test on RXF 393 renal, 15.2%; in the test on SF-268 CNS, 31.2%; in the test with SF-295 CNS it was 33.5%; in the test with SF-539 CNS, 49.7%; in the test with UACC-257 melanoma, 45.5%. The growth is -66.6% (active) in the test with M14 melanoma and 3.7% (active) in the test with HCT-15 colon.
As to `CSc1nn(-c2ccccc2)c2ncnc(Oc3ccccc3)c12`, the growth was 101% with NCI-H23 lung; 90.6% in the test on NCI-H226 lung; 88.6% in the test on NCI-H322M lung; 96.7% in the test with HOP-62 NSCLC; 103% in the test on NCI-H460 lung; 72.6% in the test on NCI-H522 lung. For the same compound, the growth in the test on A549/ATCC NSCLC was 87.3%; in the test on 786-0 renal, 92.9%; in the test with COLO 205 colon, 118%; in the test with DU-145 prostate it was 101%; in the test on K-562 leukemia, 96.5%; in the test with MALME-3M melanoma it was 104%. For the same compound, the growth in the test on MDA-MB-231 breast is 98.3%; in the test with RXF 393 renal, 83.6%; in the test on SF-268 CNS it was 92.5%; in the test with SF-295 CNS it was 101%; in the test on SF-539 CNS, 98%; in the test on UACC-257 melanoma it was 107%. Further, the values for the growth in the test on M14 melanoma and in the test with HCT-15 colon were 102% and 93.2%, respectively.
Take `Cn1c(N)c(N=Nc2ccc(S(=O)(=O)Nc3nccs3)cc2)c(=O)n(C)c1=O`: the growth in the test on NCI-H23 lung was 94%; with NCI-H226 lung, 104%; with NCI-H322M lung, 92.9%; in the test on HOP-62 NSCLC, 105%; in the test with NCI-H460 lung, 109%; in the test with NCI-H522 lung, 82.2%. The growth was 105% in the test with A549/ATCC NSCLC; 98.1% with 786-0 renal; 105% in the test on COLO 205 colon; 106% with DU-145 prostate; 90.2% in the test with K-562 leukemia; 86.8% in the test with MALME-3M melanoma. The growth with MDA-MB-231 breast is 111%; in the test with RXF 393 renal, 130%; in the test on SF-268 CNS it was 103%; in the test on SF-295 CNS, 91%; in the test on SF-539 CNS, 98.3%; in the test on UACC-257 melanoma, 95.6%. The growth is 101% in the test with M14 melanoma and 110% with HCT-15 colon.
As for `CCCCCCN1C(=O)C2=C(c3ccc(Cl)cc3)Nc3c(c(C)nn3-c3ccccc3)C2c2ccccc21` (stereo not given), the growth in the test with NCI-H23 lung was 98.6%; in the test on NCI-H226 lung, 77.5%; in the test on NCI-H322M lung, 90.5%; in the test with HOP-62 NSCLC, 96.8%; in the test on NCI-H460 lung, 106%; with NCI-H522 lung, 80.7%. Besides, the growth is 85.2% in the test with A549/ATCC NSCLC; 89% with 786-0 renal; 106% in the test on COLO 205 colon; 104% in the test with DU-145 prostate; 85.3% in the test on K-562 leukemia; 90.9% with MALME-3M melanoma. Besides, the growth in the test with MDA-MB-231 breast is 103%; in the test with RXF 393 renal, 83.7%; with SF-268 CNS, 103%; with SF-295 CNS it was 92.4%; in the test with SF-539 CNS, 105%; with UACC-257 melanoma, 90.7%. Moreover, the values for the growth with M14 melanoma and with HCT-15 colon were 103% and 93.4%, respectively.
Consider `CC(C)(C)c1ccc(N2CSC(=S)N(c3ccc(C(C)(C)C)cc3)C2)cc1`, for which the growth in the test on NCI-H23 lung was 86.5%; in the test on NCI-H226 lung it was 93.2%; in the test with NCI-H322M lung, 86.7%; in the test on HOP-62 NSCLC, 88.2%; in the test with NCI-H460 lung, 91.7%; in the test on NCI-H522 lung, -14.2% (active). Further, the growth in the test on A549/ATCC NSCLC was 38%; with 786-0 renal, 103%; in the test on COLO 205 colon, 92.5%; in the test on DU-145 prostate, 123%; in the test on K-562 leukemia it was 90.1%; with MALME-3M melanoma it was 85.8%. Besides, the growth was 97.4% in the test on MDA-MB-231 breast; 144% in the test with RXF 393 renal; 109% with SF-268 CNS; 99.9% with SF-295 CNS; 97.9% in the test on SF-539 CNS; -6.73% (active) with UACC-257 melanoma. Also, the growth was 95.9% with M14 melanoma and 94.7% in the test with HCT-15 colon.
In the case of `Nc1c(C(=O)Nc2ccccc2)sc2nc3c(cc12)CCCC3`, the growth in the test with NCI-H23 lung was 38%; in the test on NCI-H226 lung, 52.8%; in the test on NCI-H322M lung, 56.9%; with HOP-62 NSCLC it was 49.9%; in the test with NCI-H460 lung, 10.9%; in the test on NCI-H522 lung, 29.7%. Moreover, the growth is 21.7% with A549/ATCC NSCLC; 57% with 786-0 renal; 1.79% (active) in the test with COLO 205 colon; 11.1% in the test on DU-145 prostate; 13.6% in the test on K-562 leukemia; 52% in the test with MALME-3M melanoma. In addition, the growth in the test with MDA-MB-231 breast is 56%; in the test with RXF 393 renal, -24.3% (active); with SF-268 CNS, 54.7%; with SF-295 CNS, 5.09% (active); in the test on SF-539 CNS, -3.86% (active); in the test with UACC-257 melanoma it was 59.2%. The growth with M14 melanoma is 22.7%; in the test on HCT-15 colon it was 24.8%.
